Assay [1] has as its target Nuclear receptor coactivator 3 (Homo sapiens) (UniProt Q9Y6Q9). The assay is described as follows: NCOA3 GAL4-fusion reporter inhibition – cell-based, luminescence, quadruplicate, confirmation (AID 588792;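 active means mean inhibition over 43.08%, the solvent-only control mean plus 3 SD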;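 further: 0% = DMSO treated cells and 100% = gossypol at 36 µM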). The note with it: HEK293 GAL4-SRC3 luciferase reporter, at 3.6 µM, hits give high values. On the technique in general: A reporter such as luciferase makes a cellular process visible.

Assay [2] relates to transactivating tegument protein VP16 (Human herpesvirus 1), Gal4-VP16 luciferase reporter. Briefly: repression of VP16-driven luciferase reporter – cell-based, luminescence, high throughput, counter-screen for SRC3 inhibitor project (AID 588794). The note with it: mammalian cells, at 3.6 µM, hits give high values.

We go through 70 compounds from PubChem BioAssay.

A number with no mark means an inactive call. Active and inactive are the calls of the source. Unless noted, no stated cut-off is given here; in the data, active means inhibition above about 30%; inactive means the rest.

Nuclear receptor coactivator 3 (Homo sapiens), sequence (Q9Y6Q9 whole entry, looked up, the tested form may be a part): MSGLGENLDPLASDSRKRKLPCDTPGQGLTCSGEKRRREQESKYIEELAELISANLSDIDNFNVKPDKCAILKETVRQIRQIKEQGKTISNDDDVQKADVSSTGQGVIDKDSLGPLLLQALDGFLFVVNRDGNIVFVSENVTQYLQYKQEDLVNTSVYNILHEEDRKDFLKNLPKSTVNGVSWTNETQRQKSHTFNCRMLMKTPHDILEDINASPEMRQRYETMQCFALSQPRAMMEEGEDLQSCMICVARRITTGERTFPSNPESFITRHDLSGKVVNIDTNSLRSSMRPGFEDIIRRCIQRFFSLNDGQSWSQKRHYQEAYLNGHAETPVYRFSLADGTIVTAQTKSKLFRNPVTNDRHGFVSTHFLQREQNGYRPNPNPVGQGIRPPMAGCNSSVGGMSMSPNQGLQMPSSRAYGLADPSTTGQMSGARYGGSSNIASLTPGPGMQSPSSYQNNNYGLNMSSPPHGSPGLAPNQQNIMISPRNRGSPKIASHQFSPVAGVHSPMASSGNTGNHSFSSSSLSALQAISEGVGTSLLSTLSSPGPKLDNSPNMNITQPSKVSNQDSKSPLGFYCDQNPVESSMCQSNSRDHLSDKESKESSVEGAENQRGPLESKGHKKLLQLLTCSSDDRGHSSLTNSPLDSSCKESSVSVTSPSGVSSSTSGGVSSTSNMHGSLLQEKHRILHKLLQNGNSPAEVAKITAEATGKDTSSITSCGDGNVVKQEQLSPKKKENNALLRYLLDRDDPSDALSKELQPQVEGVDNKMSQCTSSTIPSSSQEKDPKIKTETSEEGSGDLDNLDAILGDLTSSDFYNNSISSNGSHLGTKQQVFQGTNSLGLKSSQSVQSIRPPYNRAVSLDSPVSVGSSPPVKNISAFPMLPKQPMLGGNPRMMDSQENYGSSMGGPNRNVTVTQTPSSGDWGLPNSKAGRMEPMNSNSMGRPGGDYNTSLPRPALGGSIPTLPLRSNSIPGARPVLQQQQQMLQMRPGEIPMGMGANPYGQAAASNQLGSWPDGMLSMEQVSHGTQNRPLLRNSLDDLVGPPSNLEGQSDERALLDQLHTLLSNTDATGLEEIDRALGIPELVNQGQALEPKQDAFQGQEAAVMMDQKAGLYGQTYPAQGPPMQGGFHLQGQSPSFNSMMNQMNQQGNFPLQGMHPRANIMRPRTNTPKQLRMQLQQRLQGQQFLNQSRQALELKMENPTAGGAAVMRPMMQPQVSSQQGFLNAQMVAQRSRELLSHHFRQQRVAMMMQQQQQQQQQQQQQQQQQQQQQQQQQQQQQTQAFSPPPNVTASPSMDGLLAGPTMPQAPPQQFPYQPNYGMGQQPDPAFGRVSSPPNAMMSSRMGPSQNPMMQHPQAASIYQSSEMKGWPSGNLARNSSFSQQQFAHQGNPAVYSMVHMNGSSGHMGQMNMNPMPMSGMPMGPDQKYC

For the compound `Cc1ccc(N=Nc2ccc3ccccc3c2O)cc1`, the inhibition – broadly, the drop in the measured response relative to a control, in per cent – in assay [1] was 30.8%; in assay [2] it was 17.5%.
Take `CCCn1c(C)cc(C(=O)COc2ccc(C)nc2[N+](=O)[O-])c1C`: the results for the inhibition in assay [1] and in assay [2] were 11.3% and 6.56%, respectively.
The matching figures for `CCSc1ccccc1C(=O)NCc1ccc2c(c1)OCO2`: 1.07% and -10.1%.
The matching figures for `COc1ccc(CNC(=O)[C@H](Cc2ccccc2)NC(=O)C2CCN(C(=O)[C@H](C)N)CC2)cc1`: 12.2% and -2.01%.
The matching figures for `COc1ccc(/C=C/C(=O)C23CC4CC(CC(C4)C2)C3)cc1CN1CCOCC1`: 22.6% and 6.66%.
In the case of `CCCCNS(=O)(=O)c1ccc(S(=O)(=O)NCc2ccncc2)cc1`, the inhibition was 16.5% in assay [1] and 25.1% in assay [2].
The matching figures for `Nc1nc(NCc2ccco2)nc(N2CCCCCC2)c1[N+](=O)[O-]`: -0.71% and 18%.
Regarding `O=C(Nc1sc2c(c1C(=O)O)CCCC2)c1ccc(F)cc1`, the results for the inhibition in assay [1] and in assay [2] were 0.98% and 27.5%, respectively.
On to `C=CCn1c(SCC(=O)NC2CCCC2)nnc1-c1ccccn1`, for which the figures for the inhibition in assay [1] and in assay [2] were -14.7% and -2.97%, respectively.
The matching figures for `COc1ccccc1NS(=O)(=O)c1cc(NC(=O)c2[nH]c(C)c(C(C)=O)c2C)ccc1N1CCOCC1`: 15.5% and -14.8%.
The matching figures for `O=C(NCc1cccs1)C1CCCN(C(=O)Nc2ccc(F)cc2)C1` (stereo not given): -1.07% and 5.59%.
The matching figures for `O=C(C1CCC1)N1CCN(c2ccnc3cc(Cl)ccc23)CC1`: 17% and 6.97%.
For the compound `Cc1ccc(C(=O)OCC(=O)Nc2sccc2C(N)=O)cc1NC(=O)c1ccco1`, the inhibition was 18.4% in assay [1] and 11.5% in assay [2].
For `O=S(=O)(NC1=NCCC1)c1cccc(NS(=O)(=O)c2ccc(OC(F)(F)F)cc2)c1`, the figures for the inhibition in assay [1] and in assay [2] were -6.28% and -8.52%, respectively.
The matching figures for `Cc1ccc(-c2cn(-c3ccc(OC(F)F)cc3)c3[n+]2CCCCC3)cc1`: 3.74% and 23%.
Regarding `CCCCCCC(=O)NNC(=O)CC(=O)Nc1ccccc1C(=O)O`, the inhibition in assay [1] is 4.52%; in assay [2], -10.2%.
The matching figures for `CNCC(C)COc1ccccc1OCc1ccccc1` (stereo not given): 2.54% and 10.4%.
The matching figures for `Cn1nc(C(F)(F)F)cc1C(=O)Nc1ccc(Cl)cc1`: 4.63% and 8.1%.
Consider `COc1ccccc1N(CC(=O)N/N=C/c1c(O)ccc2ccccc12)S(C)(=O)=O`, for which the values for the inhibition in assay [1] and in assay [2] were 34.2% and 41.2% (active), respectively.
The matching figures for `COc1ccc(C(=O)Nc2nc(-c3ccccn3)cs2)cc1S(=O)(=O)N1CCOCC1`: 18.3% and -11.1%.
The matching figures for `O=C(N/N=C/c1c(O)ccc2ccccc12)c1ccc(CO)nc1`: 26.3% and 41.3% (active).
The matching figures for `CCc1cccc(CC)c1C(OC(C)=O)c1cccnc1` (stereo not given): -15.7% and -7.1%.
`CCc1ccc(OCC(=O)NC(NC(=S)Nc2ccc(Cl)cc2)C(Cl)(Cl)Cl)cc1` (stereo not given): the inhibition in assay [1] is -0.7%; in assay [2], 0.6%.
Take `CCCC(=O)NC(c1ccc(C(C)C)cc1)c1ccc2cccnc2c1O` (stereo not given): the inhibition in assay [1] was 74.5% (active); in assay [2] it was 73.2% (active).
For the compound `Cc1nc(SCC(=O)NCc2ccc3c(c2)OCO3)c(C#N)c2c1CCCC2`, the inhibition was -21.9% in assay [1] and -7.85% in assay [2].
For `CCN(c1ccccc1)S(=O)(=O)c1ccc(C(=O)Nc2nnc(-c3ccco3)o2)cc1`, the inhibition in assay [1] is 8.7%; in assay [2] it was 9.19%.
As for `C=CCOn1c(C)c(C(C)=O)c2c3nonc3ccc21`, the values for the inhibition in assay [1] and in assay [2] were 42% and 25.4%, respectively.
The matching figures for `CO[C@@]12[C@@H]3N[C@@H]3CN1C1=C(C(=O)C(N)=C(C)C1=O)[C@@H]2COC(N)=O`: 35.1% and 22%.
`Cn1c(N)c(C(=O)COC(=O)C2CC(=O)N(Cc3ccccc3)C2)c(=O)n(C)c1=O` (stereo not given): the inhibition in assay [1] was -0.18%; in assay [2], -2.93%.
The matching figures for `CC(C)(CC(=O)O)CC(=O)Nc1cc(C(F)(F)F)cc(C(F)(F)F)c1`: 6.02% and -7.34%.
The matching figures for `O=C(NCC1CCCO1)c1cccc2c1C(=O)c1ccc(N3CCC(Cc4ccccc4)CC3)cc1S2(=O)=O` (stereo not given): -2.13% and 10.6%.
Regarding `CC1CCc2sc3ncnc(N4CCOCC4)c3c2C1` (stereo not given), the inhibition in assay [1] was 32.5%; in assay [2], 29.8% (active).
On to `CCOCc1c(C(=O)NC2=Nc3ccccc3NC(CC)=C2C(=O)OCC)oc2ccccc12`, for which the values for the inhibition in assay [1] and in assay [2] were 1.38% and -11.3%, respectively.
The matching figures for `O=C(Nc1ccc([N+](=O)[O-])cc1)Nc1nc(-c2ccc(Cl)s2)cs1`: 60.4% (active) and 71.6% (active).
Turning to `Cc1ccc2occ(/C=N/NC(=O)c3ccccc3Br)c(=O)c2c1`, the inhibition in assay [1] was 40.7%; in assay [2] it was 28.5%.
With `O=C(CC12CC3CC(CC(C3)C1)C2)Nc1nncs1`, the inhibition is 15.4% in assay [1] and 19.6% in assay [2].
On to `CSc1cccc(N/C(=N/S(=O)(=O)c2ccccc2)NN)c1`, for which the inhibition in assay [1] was 5.54%; in assay [2], 0.02%.
Consider `Nc1ccccc1SCC(=O)Nc1nc(-c2ccccc2)cs1`, for which the values for the inhibition in assay [1] and in assay [2] were 25% and 48.4% (active), respectively.
Consider `Cc1cc(C)nc(/N=C(\N)Nc2ccc(OCCC(C)C)cc2)n1`, for which the inhibition in assay [1] is -1.86%; in assay [2], 23.4%.
The matching figures for `C=CC[C@@H](CC(=O)NCCO)C(=O)NC[C@H](OC(=O)[C@@H](CC=C)Cc1ccc(F)cc1)c1ccccc1`: 16.2% and 2.08%.
The matching figures for `CC(=O)Nc1ccc(OCC(O)Cn2c3ccccc3c3ccccc32)c(C)c1` (stereo not given): -0.56% and -0.54%.
The matching figures for `CCN(C(=O)COC(=O)/C(=C/c1ccccc1)n1nnnc1C)C1CCCCC1`: 26.9% and 27%.
Regarding `COc1cccc(/C=N/NC(=O)CNC(=O)C(c2ccccc2)c2ccccc2)c1O`, the values for the inhibition in assay [1] and in assay [2] were 17.2% and 20.7%, respectively.
The matching figures for `Cc1cc(/C=C2\SC(=S)N(C)C2=O)c(C)n1-c1cccc(O)c1`: 51.6% (active) and 38% (active).
The matching figures for `C[C@H](NC(=O)Nc1ccccc1F)C(=O)O`: 5.66% and 3.39%.
On to `c1ccc(NNC2=NCCCCC2)cc1`, for which the inhibition in assay [1] is 1.28%; in assay [2], -9.77%.
In the case of `Cc1ccc(S(=O)(=O)NC(=O)c2cc(C)n(-c3ccccc3)c2C)cc1`, the inhibition is -1.88% in assay [1] and -1.79% in assay [2].
The matching figures for `COc1ccc(NC(=O)c2oc3ccc(S(=O)(=O)N4CCC5(CC4)OCCO5)cc3c2C)cc1`: 5.45% and 8.97%.
For the compound `CCOC(=O)c1c(Nc2ccccc2OCCOC)n[nH]c1C`, the inhibition was -0.73% in assay [1] and -0.92% in assay [2].
The matching figures for `COc1ccc(C(=O)NN(C)c2nc(C(F)(F)F)nc3ccccc23)cc1`: 51.1% (active) and 35.3% (active).
Consider `C#CCOCCOCCOCCNc1nc(N2CCN(C(=O)Cn3cc(CCCN=C(N)N)nn3)CC2)nc(N2CCN(C(=O)[C@H](C)n3cc(CCCN=C(N)N)nn3)CC2)n1`, for which the inhibition in assay [1] was 3.42%; in assay [2], 0.02%.
In the case of `CC(=O)Nc1cccc(C(=O)/C=C/c2ccc(Br)cc2)c1`, the inhibition is 10.8% in assay [1] and 11% in assay [2].
Turning to `Cn1nc(C(F)(F)F)c(-c2ccc(Br)cc2)c1NC(=O)c1ccco1`, the inhibition was 7.4% in assay [1] and -1.15% in assay [2].
The matching figures for `CCN1C/C(=C\c2cccc([N+](=O)[O-])c2)C(=O)/C(=C/c2cccc([N+](=O)[O-])c2)C1`: -110% and 80.6% (active).
The matching figures for `CC(=O)Nc1ccc(C(=O)N/N=C/c2cc(Br)cc(Br)c2O)cc1`: 6.09% and 11.2%.
The matching figures for `O=C(Nc1ccccc1Cc1ccccc1)c1ccccc1NS(=O)(=O)c1ccc(Cl)s1`: 4.01% and 24.9%.
With `COc1ccc(Cl)cc1C(=O)Nn1c(-c2cccs2)nc2ccccc2c1=O`, the inhibition in assay [1] is 25.5%; in assay [2], 22.1%.
The matching figures for `CCCC(=O)NC(NC(=S)Nc1ccc(N=Nc2ccccc2)cc1)C(Cl)(Cl)Cl` (stereo not given): 3.89% and 18.1%.
Take `Cc1cccc(C)c1NC(=O)c1ccc(-c2ccc(Cl)cc2Cl)o1`: the inhibition in assay [1] is 28.4%; in assay [2] it was 23%.
Consider `COc1ccc(C(CC(=O)O)NC(=O)OC(C)(C)C)cc1` (stereo not given), for which the inhibition is 4.59% in assay [1] and 3.31% in assay [2].
The matching figures for `Cc1nc2ccccn2c1-c1ccnn1S(=O)(=O)c1ccc(F)cc1`: 3.74% and 12.3%.
The matching figures for `CC1CCC(C(C)C)C(OC(=O)Cn2c(-c3ccc(Br)cc3)[n+](C)c3ccccc32)C1` (stereo not given): 3.76% and 35.8% (active).
For the compound `O=C1N=C(N2CCN(c3ccccc3)CC2)S/C1=C\c1cn[nH]c1-c1ccccc1`, the inhibition in assay [1] is 8.51%; in assay [2], 2.8%.
With `NC(=S)N/N=C\c1c(OCc2ccccc2Cl)ccc2ccccc12`, the results for the inhibition in assay [1] and in assay [2] were 18.1% and 27.6%, respectively.
With `O=C(Nc1ccc(S(=O)(=O)Nc2ccc(F)cc2)cc1)c1ccc(CN2CCOCC2)cc1`, the inhibition in assay [1] is 7.38%; in assay [2], 38.6% (active).
Consider `COc1ccc([N+](=O)[O-])cc1NC(=O)Nc1cccc(Cl)c1`, for which the inhibition was 19.4% in assay [1] and 15.4% in assay [2].
For `COc1cc(/C=C2/SC(=S)N(c3ccccc3)C2=O)ccc1Oc1nc(N2CCOCC2)nc(N2CCOCC2)n1`, the figures for the inhibition in assay [1] and in assay [2] were 4.82% and -7.44%, respectively.
On to `COc1ccc(Nc2nc(-c3ccccc3)nc3ccccc23)cc1S(=O)(=O)N1CCOCC1`, for which the inhibition in assay [1] is 7.91%; in assay [2], 1.3%.
As for `Cc1[nH]c2ccccc2c1C(=O)CN1C(=O)NC2(CC(C)CC(C)(C)C2)C1=O` (stereo not given), the figures for the inhibition in assay [1] and in assay [2] were 11.9% and -5.15%, respectively.
The matching figures for `Cc1ccc(-n2cccn2)c(CN2CCCC(C(=O)c3sccc3C)C2)c1` (stereo not given): 18.9% and 32.1% (active).
